This note sets out measurements from PubChem BioAssay (NCATS).

Calls of active or inactive are those of the source. No rule for the calls is given here.
Potency is read from the fitted curve at half-maximal effect.

For the assay, the system named is HIV-1 nucleocapsid protein NCp7 (binding to TG oligonucleotide). Briefly: HIV Nucleocapsid (AID 346).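 Also: potency is for inhibitors that block NC binding and lower polarization.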 The conditions noted are these: HIV-1 NC / fluorescein-TGTGTGTG probe, fluorescence polarization. The method in brief:
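10 nM TG4xF probe with 100 nM nucleocapsid protein in high-salt Hepes pH 7.5 (250mM NaCl) containing 1uM ZnCl2 and reducing agents. Compound inhibition of binding was read as fluorescein polarization after 1 hr at room temperature.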
(In general: Polarisation of emitted light reports the rotation of a fluorescent probe.)
As for `c1ccc2c(NC3CC3)nc(-c3ccoc3)nc2c1`, the Potency was > 20 µM (inactive).
For `COc1cccc(-c2nccc(NCc3cccc(C)c3)n2)c1`, the Potency was > 20 µM (inactive).
On to `COc1cccc(Cn2c(=O)c(C)nc3cnc(Nc4cccc(OC)c4)nc32)c1`, for which the Potency is > 20 µM (inactive).
Next, `COCC(=O)N1CCC2(CC1)CN(C(=O)Nc1ccc(OC)cc1)C2`: > 20 µM (inactive); `Cc1cnc(CNc2ccnc(-c3cccnc3)n2)cn1`: > 20 µM (inactive); `Clc1ccccc1-c1nccc(NCc2ccccc2)n1`: > 20 µM (inactive).
`O=C(c1ccncc1)N1CCC[C@@]2(CCN(c3ccccc3)C2)C1`: the Potency is > 20 µM (inactive).
Take `CS(=O)(=O)Nc1cccc(-c2nccc(NCc3cccs3)n2)c1`: the Potency was > 20 µM (inactive).
Consider `N#Cc1cccc(-c2ccc3ncnc(NCc4cccs4)c3c2)c1`, for which the Potency was > 20 µM (inactive).
For `COc1ccccc1CNc1nc(-c2cccc(C#N)c2)nc2ccccc12`, the Potency is > 20 µM (inactive).
As to `COc1ccc(NC(=O)N2CCC3(CC2)CCN(C(=O)c2csnn2)CC3)cc1`, the Potency was > 20 µM (inactive).
Next, `COC(=O)N1CCC2(CCN(Cc3nccs3)CC2)CC1`: > 20 µM (inactive); `COc1cccc(-c2ccc3ncnc(NC4CCNCC4)c3c2)c1`: > 20 µM (inactive); `COc1cccc(-c2cncnc2NCCc2c[nH]c3ccc(OC)cc23)c1`: > 20 µM (inactive).
On to `COc1ccccc1CN1CCC2(CC1)CCN(S(C)(=O)=O)CC2`, for which the Potency was > 20 µM (inactive).
`CN(C)C(=O)c1ccc(-c2cncnc2N2CCNCC2)cc1`: the Potency was > 20 µM (inactive).
With `Clc1ccccc1-c1nc(NC2CCNCC2)c2ccccc2n1`, the Potency was > 20 µM (inactive).
As to `CCNc1ncc2nc(CCc3ccccc3)c(=O)n(C)c2n1`, the Potency was > 20 µM (inactive).
Consider `COC(=O)N1CCC2(CCCN(Cc3ccc(C#N)cc3)C2)CC1`, for which the Potency is > 20 µM (inactive).
For the compound `COCCn1c(=O)c(-c2cccs2)nc2cnc(Oc3cccc(Cl)c3)nc21`, the Potency is > 20 µM (inactive).
Regarding `Cc1cnc(CNc2nc(-c3ccc(C(=O)N(C)C)cc3)nc3ccccc23)cn1`, the Potency is > 20 µM (inactive).
As for `O=c1c(-c2cc(F)cc(F)c2)nc2cncnc2n1Cc1ccc(F)cc1`, the Potency was > 20 µM (inactive).
`CN(Cc1ccco1)c1ncnc2ccc(-c3ccoc3)cc12`: the Potency is > 20 µM (inactive).
For the compound `CS(=O)(=O)N1CCC2(CC1)CN(Cc1nccs1)C2`, the Potency was > 20 µM (inactive).
